Some test systems named below: DU-145 prostate; K-562 leukemia; MALME-3M melanoma; MDA-MB-231 breast; RXF 393 renal; SF-268 CNS; SF-295 CNS; SF-539 CNS; UACC-257 melanoma; M14 melanoma; HCT-15 colon; HT29 colon; SNB-75 CNS; SNB-19 CNS; U251 CNS; PC-3 prostate; SK-MEL-5 melanoma; UACC-62 melanoma; LOX IMVI melanoma; SK-MEL-28 melanoma.
Holding throughout (experiment): NCI-60 one-dose screen, 48 h (100 = growth as untreated, 0 = no growth, -100 = all killed)
Common to all, as to details: 10 µM unless noted

This is part of a sample that, as a whole, favours compounds with a hit. Of some 83,000 tested, about 20% had one in any assay.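 A percent growth of 40 corresponds to 60% growth inhibition; 0 means no net growth; -100 means all cells died. Active threshold: below 10.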 A number with no mark means an inactive call. The source made the active and inactive calls.

Consider `O=C(Nc1ccccc1)Nc1cccc(Oc2nnc(Cl)c3ccccc23)c1`, for which the growth with DU-145 prostate was 39%; in the assay with K-562 leukemia it was 51.6%; in the assay with MALME-3M melanoma it was -29.6% (active); in the assay with MDA-MB-231 breast it was 32.1%; in the assay on RXF 393 renal, -3.63% (active); with SF-268 CNS, 25.9%. The growth in the assay with SF-295 CNS was 31.2%; in the assay on SF-539 CNS, -22% (active); in the assay on UACC-257 melanoma, 22%; in the assay with M14 melanoma, 46.3%; with HCT-15 colon, 36.4%; in the assay with HT29 colon it was 23.8%. The growth was -42% (active) with SNB-75 CNS; 9.64% (active) in the assay with SNB-19 CNS; 4.84% (active) in the assay on U251 CNS; 25.9% in the assay with PC-3 prostate; 32.9% in the assay with SK-MEL-5 melanoma; 41.3% in the assay with UACC-62 melanoma. In addition, the figures for the growth in the assay with LOX IMVI melanoma and with SK-MEL-28 melanoma were 32.1% and 44.2%, respectively.
As for `COc1ccc2cc(-c3cc(OC)c(OC)c(OC)c3)c(=O)oc2c1`, the growth in the assay on DU-145 prostate is 101%; with K-562 leukemia, 27.7%; with MALME-3M melanoma it was 65.1%; in the assay on MDA-MB-231 breast, 60.8%; with RXF 393 renal, 84.9%; with SF-268 CNS, 89.7%. Further, the growth in the assay on SF-295 CNS was 71.4%; in the assay on SF-539 CNS, 80.2%; with UACC-257 melanoma, 54.9%; with M14 melanoma, 38.6%; in the assay with HCT-15 colon, 50%; in the assay with HT29 colon it was 44.3%. Also, the growth in the assay with SNB-75 CNS was 65%; with SNB-19 CNS, 80.3%; in the assay on U251 CNS it was 70.7%; in the assay with PC-3 prostate, 69.2%; in the assay on SK-MEL-5 melanoma, 79.5%; in the assay with UACC-62 melanoma it was 42%. In addition, the values for the growth with LOX IMVI melanoma and with SK-MEL-28 melanoma were 73.5% and 78.5%, respectively.
For `COc1ccc2c(c1)C(=O)/C(=C/c1ccc(OCC(=O)Nc3nccs3)cc1)O2`, the growth is -37.4% (active) in the assay with DU-145 prostate; -27.3% (active) in the assay with K-562 leukemia; -42.2% (active) in the assay on MALME-3M melanoma; 46.2% in the assay on MDA-MB-231 breast; 31.8% in the assay with RXF 393 renal; -68.5% (active) in the assay with SF-268 CNS. For the same compound, the growth in the assay with SF-295 CNS was 57.5%; with SF-539 CNS, -85% (active); in the assay on UACC-257 melanoma it was 84.9%; in the assay on M14 melanoma, 37.3%; in the assay with HCT-15 colon, 76.2%; in the assay on HT29 colon, 3.69% (active). Besides, the growth with SNB-75 CNS is -90.7% (active); in the assay on SNB-19 CNS it was 78.6%; in the assay on U251 CNS it was 4.62% (active); in the assay on PC-3 prostate, -62% (active); in the assay with SK-MEL-5 melanoma it was 100%; with UACC-62 melanoma it was 74.2%. Moreover, the figures for the growth in the assay with LOX IMVI melanoma and in the assay with SK-MEL-28 melanoma were -58.2% (active) and 103%, respectively.
On to `COc1ccc(N=Nc2ccc(O)c(=O)cc2)cc1`, for which the growth in the assay on DU-145 prostate was 19.3%; in the assay with K-562 leukemia, 2.95% (active); in the assay with MALME-3M melanoma, 9.91% (active); with MDA-MB-231 breast, 17.5%; with RXF 393 renal, 29.7%; with SF-268 CNS it was 22.3%. Further, the growth was 10.2% in the assay with SF-295 CNS; -5.77% (active) in the assay with SF-539 CNS; 7.51% (active) in the assay on UACC-257 melanoma; 13% with M14 melanoma; 16.4% in the assay with HCT-15 colon; 33.1% in the assay on HT29 colon. Also, the growth was 8.47% (active) in the assay on SNB-75 CNS; 15.1% in the assay with SNB-19 CNS; 12.8% in the assay on U251 CNS; 36.6% with PC-3 prostate; -23.3% (active) with SK-MEL-5 melanoma; -54% (active) in the assay on UACC-62 melanoma. The growth in the assay with LOX IMVI melanoma was -38.8% (active); in the assay on SK-MEL-28 melanoma it was 5.78% (active).
Turning to `O=C(Nc1ccccc1Cl)Oc1ccc(-c2ccccc2)cc1`, the growth is 120% with DU-145 prostate; 110% in the assay on K-562 leukemia; 122% in the assay with MALME-3M melanoma; 107% in the assay with MDA-MB-231 breast; 109% in the assay on RXF 393 renal; 119% in the assay on SF-268 CNS. The growth was 114% in the assay on SF-295 CNS; 95.1% in the assay on SF-539 CNS; 111% in the assay on UACC-257 melanoma; 107% in the assay on M14 melanoma; 104% with HCT-15 colon; 103% in the assay with HT29 colon. In addition, the growth with SNB-75 CNS is 84.2%; with SNB-19 CNS it was 98.4%; with U251 CNS it was 112%; in the assay with PC-3 prostate, 99.8%; with SK-MEL-5 melanoma, 99.9%; in the assay with UACC-62 melanoma it was 89%. Further, the growth was 106% with LOX IMVI melanoma and 151% in the assay on SK-MEL-28 melanoma.
For the compound `NC(=S)N/N=C/Cc1ccccc1`, the growth in the assay with DU-145 prostate was 110%; in the assay with K-562 leukemia it was 88.4%; with MALME-3M melanoma it was 119%; in the assay with MDA-MB-231 breast, 101%; with RXF 393 renal it was 103%; in the assay on SF-268 CNS, 105%. Further, the growth is 97.7% in the assay on SF-295 CNS; 109% in the assay on SF-539 CNS; 59.7% with UACC-257 melanoma; 104% with M14 melanoma; 87.4% in the assay on HCT-15 colon; 94.7% in the assay with HT29 colon. The growth in the assay on SNB-75 CNS is 110%; with SNB-19 CNS, 104%; in the assay with U251 CNS, 98.4%; in the assay with PC-3 prostate, 91.4%; in the assay with SK-MEL-5 melanoma, 107%; in the assay on UACC-62 melanoma it was 108%. Further, the growth in the assay on LOX IMVI melanoma was 73%; in the assay on SK-MEL-28 melanoma it was 109%.
As to `CCOC(=O)c1c(/C=C/C(=O)O)nc2ccccc2c1/C=C/c1ccccc1`, the growth is 14.2% in the assay on DU-145 prostate; 23.9% with K-562 leukemia; 51.4% in the assay with MALME-3M melanoma; 57.5% in the assay on MDA-MB-231 breast; 11.3% with RXF 393 renal; 40.7% in the assay with SF-268 CNS. The growth was 73.6% in the assay with SF-295 CNS; 19.8% in the assay with SF-539 CNS; 49.6% in the assay on UACC-257 melanoma; 63% in the assay on M14 melanoma; 23.9% in the assay on HCT-15 colon; 49.9% in the assay on HT29 colon. Moreover, the growth with SNB-75 CNS was 15%; in the assay on SNB-19 CNS, 61.1%; in the assay with U251 CNS it was 51.2%; in the assay on PC-3 prostate, 53.5%; in the assay with SK-MEL-5 melanoma, 53.7%; in the assay on UACC-62 melanoma, 45.5%. Besides, the growth in the assay on LOX IMVI melanoma is 28.1%; with SK-MEL-28 melanoma, 45.8%.
